42 sequences from publication PMC7819943, “Rice protein-binding microarrays: a tool to detect cis-acting elements near promoter regions in rice” can be followed below.

The full ranking holds about 35,000 sequences; the median of “fluorescence intensity (a.u.)” is about 10,000, and the highest 2% start at about 52,000. This excerpt belongs to a sample that is enriched for the highest values.

The target of this experiment is T1, OsWOX13 (Oryza sativa, UniProt Q5QMM3 1-267).
T1 sequence: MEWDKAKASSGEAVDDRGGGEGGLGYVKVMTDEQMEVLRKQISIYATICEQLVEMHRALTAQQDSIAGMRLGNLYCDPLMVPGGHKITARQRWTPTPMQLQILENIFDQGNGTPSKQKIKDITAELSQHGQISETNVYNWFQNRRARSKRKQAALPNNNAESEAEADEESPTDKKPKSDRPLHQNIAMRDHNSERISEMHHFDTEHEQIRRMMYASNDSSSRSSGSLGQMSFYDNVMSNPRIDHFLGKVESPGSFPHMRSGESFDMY
In words: protein-binding microarray (RPBM); PBS, 2% BSA, 51.3 ng/ul salmon testes DNA, 50 uM zinc acetate, 200 nM TF, 25 C, 1 h; high values mean tight binding. As to conditions: protein: recombinant; tags: N-terminal polyhistidine and DsRed monomer fusion (pET32a); label: CyDye5-dUTP incorporated in the synthesized complementary strand; 3' TTTTT single-stranded linker to array surface; dsDNA, one strand shown. In outline: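 The binding signal for each feature is its fluorescence intensity in arbitrary units. An Axon 4000B scanner was used to read a custom Agilent array that had been made double-stranded with Cy5-dUTP primer extension, blocked with 2% BSA, incubated at 25 °C for 1 h with 200 nM protein in PBS, 2% BSA, salmon testes DNA and 50 µM zinc acetate, and washed. The protein was an N-terminal polyhistidine–DsRed transcription factor fusion from E. coli BL21-CodonPlus, purified on Ni–NTA.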
For the sequence “CTAATAACAAAACAAATTACAGATTTCGCCTGTAATATGCCGGAGTCACCTAGTGCAG”, the binding signal is 9460 fluorescence intensity (a.u.). Turning to “GACTTGATTTACAGATTTATTGACAGAGTTTTGCTAAGCTCGGAGTCACCTAGTGCAG”, the binding signal is 56600 fluorescence intensity (a.u.).

Turning to “AAACAGTTTTCCCCAAAATTGATTGTAAATATACATATACCGGAGTCACCTAGTGCAG”, the binding signal was 14900 fluorescence intensity (a.u.).

On to “TCCAAATCCTACAATAATTGATTGAATCAAACACAGAAAGCGGAGTCACCTAGTGCAG”, for which the binding signal is 41200 fluorescence intensity (a.u.). For “AAAACCATCATCAATCAGCCGATCCTGATGTTGTCCCTGCCGGAGTCACCTAGTGCAG” the value was 25100 fluorescence intensity (a.u.); for “TTTTAGGATGATTTAATTGTAAATTTAAAATTAAAATGGTCGGAGTCACCTAGTGCAG”, 35400 fluorescence intensity (a.u.). As for “TGTGATTGGTAATTGCCGAACTATTTGAAAATGGTGCGTGCGGAGTCACCTAGTGCAG”, the binding signal is 62300 fluorescence intensity (a.u.). Under “TCCTTGATTTCTCCCCTCTCTCTGTCATTTCTCTCTTCCTCGGAGTCACCTAGTGCAG” stands 13500 fluorescence intensity (a.u.); under “ATATAATAGCTAATCAAACACTAGTCCGAAGACGTAGTATCGGAGTCACCTAGTGCAG”, 21700 fluorescence intensity (a.u.); under “CTCAATAATTAAGTTCTTGATTAACATTGATATTACTTTCCGGAGTCACCTAGTGCAG”, 24600 fluorescence intensity (a.u.). For “TGATGAGATTGATCCGATGATCTCCTCTTTAAATTTCTCGCGGAGTCACCTAGTGCAG”, the binding signal was 19100 fluorescence intensity (a.u.). For “GAAGTTATTAACAAATTAGATACATCTCTTGTTTAGATTACGGAGTCACCTAGTGCAG” the value was 4700 fluorescence intensity (a.u.). Under “AATAACTAATTGTACATATTACGACTAATTTGCGAGATGACGGAGTCACCTAGTGCAG” stands 35000 fluorescence intensity (a.u.); under “CATAATTGCACGATCATTGATTTTGGAACATTCTGAGGCTCGGAGTCACCTAGTGCAG”, 57100 fluorescence intensity (a.u.); under “CCAATCACATTCACTTTTACAGTTTAGCCCCACCCTCTCCCGGAGTCACCTAGTGCAG”, 4980 fluorescence intensity (a.u.).

Consider “ATAATATTTAATATTTAATTAATTATGTGCTAATAAATCGCGGAGTCACCTAGTGCAG”, for which the binding signal is 14300 fluorescence intensity (a.u.). As for “GCTGATGACTTTTCTCCCGGTTTCATATTTTCTTTTAGAACGGAGTCACCTAGTGCAG”, the binding signal was 8420 fluorescence intensity (a.u.). Turning to “AATCCATAATTAGAGAATGTTTACTGTAGCATCACATAGGCGGAGTCACCTAGTGCAG”, the binding signal was 15900 fluorescence intensity (a.u.). For “GTGCTCTTTAATTATCACTTTGTGCGCACTTTTCTTTGATCGGAGTCACCTAGTGCAG”, the binding signal is 6410 fluorescence intensity (a.u.). Under “ATAGTATATGATGGATGAGATGGATGCATAGATGGATTGGCGGAGTCACCTAGTGCAG” stands 3330 fluorescence intensity (a.u.); under “GTTTAGCAAATCCAGCACCCATTATACAGACTTTCTATGCCGGAGTCACCTAGTGCAG”, 65500 fluorescence intensity (a.u.). For the sequence “TTAAATTGGATCTGATTGATTTGTTTAAGGAAACCACCGGCGGAGTCACCTAGTGCAG”, the binding signal is 54600 fluorescence intensity (a.u.). Under “TTTAATTGATTTTGTTTAGAATTTGAGGACATGATCCACGCGGAGTCACCTAGTGCAG” stands 62900 fluorescence intensity (a.u.); under “TCGTATTTATGGCTAATTATTATTTCAGTGGTAGACGATTCGGAGTCACCTAGTGCAG”, 6670 fluorescence intensity (a.u.). Regarding “CTAATTAATCCGTTATTAGCACATATGTGTTACTGTAGCACGGAGTCACCTAGTGCAG”, the binding signal was 12200 fluorescence intensity (a.u.). Turning to “CTACAATTTATCATAAACTTGATAAAATATAAACAAATTCCGGAGTCACCTAGTGCAG”, the binding signal is 4240 fluorescence intensity (a.u.).

Turning to “TACCGATAATTTGTTATAGATCCCTAGACGTACATTCCTCCGGAGTCACCTAGTGCAG”, the binding signal is 19900 fluorescence intensity (a.u.). For “GTTATGTAATTAAAACGTTGTTTTCTTCTAATATATTGTCCGGAGTCACCTAGTGCAG” the value was 7150 fluorescence intensity (a.u.); for “AGATAATTGTGAAATAATTATATTGCGATTTGATAAAGTACGGAGTCACCTAGTGCAG”, 14700 fluorescence intensity (a.u.); for “ACTAAATTGGGTTGGGGTGCCTCCTCCTTCCTTTCTTTCTCGGAGTCACCTAGTGCAG”, 21000 fluorescence intensity (a.u.).

With “ATGATGATTGGTTGGTTACGGGCATGTTCAGATTGTAGCCCGGAGTCACCTAGTGCAG”, the binding signal is 54900 fluorescence intensity (a.u.). For “ATCTAATCTTGAATTAAACTCACTATCAATTCCCACCATCCGGAGTCACCTAGTGCAG” the value was 4380 fluorescence intensity (a.u.); for “CTGCACAGTTAATTAAAGGAAAACTGGCGAAAACCCGGCACGGAGTCACCTAGTGCAG”, 8360 fluorescence intensity (a.u.). For “GATATGATGGGTACAAACTGTTATAAACTAACATGTCTATCGGAGTCACCTAGTGCAG” the value was 5970 fluorescence intensity (a.u.); for “ATATAGTTGTGATTAATTAGTGAGTAGAGTGTGATACCTGCGGAGTCACCTAGTGCAG”, 22100 fluorescence intensity (a.u.); for “GTCAAATTTATGGCATTGATAGAGTTTTAGTAGGGGTGTTCGGAGTCACCTAGTGCAG”, 21000 fluorescence intensity (a.u.). With “TCTCTTCCTTGCTGTGGTGGCGGCGGGCGGGAGGGCGGCGCGGAGTCACCTAGTGCAG”, the binding signal is 12700 fluorescence intensity (a.u.). Under “ATGATTGACAAGATGAATCAGCACGCTGTTGGAAAAGGGACGGAGTCACCTAGTGCAG” stands 55400 fluorescence intensity (a.u.); under “TTAATTAATTAATTTTCTTCCTAAACATATCCGCTAATCCCGGAGTCACCTAGTGCAG”, 53500 fluorescence intensity (a.u.). Under “TCATATAATTGGATTTATAATTAATCACCAATACCAAACTCGGAGTCACCTAGTGCAG” stands 35300 fluorescence intensity (a.u.); under “GATTTATTGACATCTATATGAATATAGACATTGATAAAAGCGGAGTCACCTAGTGCAG”, 8710 fluorescence intensity (a.u.). For “TAGTTTGTGATTGATTTGTCGACATCTGGAGGCGTCATGCCGGAGTCACCTAGTGCAG” the value was 58400 fluorescence intensity (a.u.).
